Test results: PubChem BioAssay (NCATS)
Inconclusive results are not listed. Entries that show only a call come without a potency. Activity calls are given as the source filed them. Unless noted, the call rests on the fitted dose curve; in most records, active means well fitted curve in the direction sought with a large enough effect; inconclusive means small, poorly fitted or top-dose-only effect, or another doubt; inactive means no such curve, though single readings can be large; an effect the other way counts as inactive or inconclusive.

What was measured:
[1] = biological target: Ubiquitin carboxyl-terminal hydrolase 1 (Homo sapiens) (UniProt O94782); test: Inhibitors of USP1/UAF1: Pilot qHTS (AID 504865); details: purified USP1/UAF1, Ub-rhodamine cleavage fluorescence; series mostly up to 114 µM;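 further: rhodamine fluorescence freed from ubiquitin-rhodamine substrate followed over time; top concentration of the series differs between compounds; nearly all actives have a fitted effect of over 35% in size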
Method in brief: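 Deubiquitinase activity followed as kinetic rhodamine fluorescence release from 150 nM Ub-Rho. 1 nM USP1/UAF1 with compound, after 15 min room-temperature preincubation, in HEPES pH 7.8 buffer containing TCEP, EDTA, BSA and Tween-20.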

[2] = biological target: Luciferin 4-monooxygenase (Photinus pyralis) (UniProt P08659); test: Biochemical firefly luciferase enzyme assay for NPC (AID 624030);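 further: purified P. pyralis luciferase at 10 nM with luciferin and ATP substrate; nearly all actives have a fitted effect of over 70% in size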; details: purified P. pyralis luciferase, luminescence, 5 min; series mostly up to 58.6 µM
Method in brief: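 Direct inhibition of firefly luciferase enzyme (10 nM final, 50 mM Tris Acetate) assessed by luminescence within 5 minutes. Percent activity scaled between DMSO and PTC124 positive control, with concentration-effect curves classified by fit quality and response.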

[3] = S16 Schwann cell PMP22 intronic element firefly luciferase assay (AID 624032); details: S16 rat Schwann cells, PMP22 element FLuc, 24 h; series mostly up to 57.5 µM; further: nearly all actives have a fitted effect of over 30% in size
Method in brief: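 Luciferase reporter of PMP22 intronic-element expression in stably transfected S16 rat Schwann cells, read by ONE-Glo luminescence after 24 h compound exposure at 37 C. Activity scaled between DMSO (0%) and positive-control PTC124; concentration-effect curves quality-classified.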

[4] = S16 Schwann cell PMP22 intronic element beta-lactamase assay (AID 624044; calls by dose curve; further: nearly all actives have a fitted effect of over 15% in size); details: S16 rat Schwann cells, PMP22 element beta-lactamase FRET, 24 h; ratio activity, negative = inhibition: at 38.3 µM (top of the series)
Method in brief: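 Rat S16 Schwann cells with beta-Lac driven by a PMP22 intronic element, compound-treated 24 h at 37 °C. LiveBLAzer FRET B/G read: 460 nm normalized to potassium clavulanate vs DMSO; 535 nm FRET as viability; concentration-effect curves classified.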

W2 = test: qHTS profiling for inhibitors of Plasmodium falciparum proliferation (AID 504749); further: nearly all actives have a fitted effect of over 60% in size; further: potency means the concentration at half of the fitted maximal effect; details: P. falciparum in erythrocytes, SYBR Green DNA, 72 h; series mostly up to 28.7 µM
Method in brief: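 Three-day growth assay of blood-stage parasites in erythrocytes (0.3% parasitemia, 2.5% hematocrit) at 37 C, 5% CO2, quantified by SYBR Green DNA staining after overnight detergent lysis.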

[5] = S16 Schwann cell viability assay (CellTiter-Glo assay) (AID 624031); details: S16 rat Schwann cells viability, 24 h; series mostly up to 57.5 µM;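 further: native untransfected S16 rat Schwann cells; cellular ATP luminescence as a viability measure; nearly all actives have a fitted effect of over 70% in size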
Method in brief: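 Following overnight culture in 10% FBS DMEM, parental S16 rat Schwann cells are dosed for 24 h at 37 °C. Viability is read as CellTiter-Glo luminescence and expressed as % activity relative to DMSO (0%) and no-cell wells.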

Ubiquitin carboxyl-terminal hydrolase 1 (Homo sapiens), sequence (O94782 whole entry, looked up): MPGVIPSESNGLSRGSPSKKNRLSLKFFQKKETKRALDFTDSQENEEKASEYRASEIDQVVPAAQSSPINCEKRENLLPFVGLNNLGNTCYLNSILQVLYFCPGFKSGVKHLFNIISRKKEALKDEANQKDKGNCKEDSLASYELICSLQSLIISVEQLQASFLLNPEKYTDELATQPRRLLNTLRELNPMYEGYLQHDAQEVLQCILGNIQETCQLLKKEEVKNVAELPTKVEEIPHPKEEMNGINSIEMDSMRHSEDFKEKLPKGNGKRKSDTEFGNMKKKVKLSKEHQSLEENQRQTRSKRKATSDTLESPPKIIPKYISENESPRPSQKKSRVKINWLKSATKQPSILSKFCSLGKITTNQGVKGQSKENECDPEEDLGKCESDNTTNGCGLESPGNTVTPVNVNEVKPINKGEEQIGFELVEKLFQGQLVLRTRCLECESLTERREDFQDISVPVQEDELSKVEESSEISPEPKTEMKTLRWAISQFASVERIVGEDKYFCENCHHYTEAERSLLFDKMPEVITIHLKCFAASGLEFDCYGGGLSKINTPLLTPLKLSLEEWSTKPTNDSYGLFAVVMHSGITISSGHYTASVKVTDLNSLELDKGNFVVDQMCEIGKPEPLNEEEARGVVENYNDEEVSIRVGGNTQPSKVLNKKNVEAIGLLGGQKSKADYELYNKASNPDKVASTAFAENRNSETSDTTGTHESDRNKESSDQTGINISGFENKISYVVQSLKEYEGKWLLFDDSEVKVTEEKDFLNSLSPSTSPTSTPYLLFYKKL
Luciferin 4-monooxygenase (Photinus pyralis), sequence (P08659 whole entry, looked up): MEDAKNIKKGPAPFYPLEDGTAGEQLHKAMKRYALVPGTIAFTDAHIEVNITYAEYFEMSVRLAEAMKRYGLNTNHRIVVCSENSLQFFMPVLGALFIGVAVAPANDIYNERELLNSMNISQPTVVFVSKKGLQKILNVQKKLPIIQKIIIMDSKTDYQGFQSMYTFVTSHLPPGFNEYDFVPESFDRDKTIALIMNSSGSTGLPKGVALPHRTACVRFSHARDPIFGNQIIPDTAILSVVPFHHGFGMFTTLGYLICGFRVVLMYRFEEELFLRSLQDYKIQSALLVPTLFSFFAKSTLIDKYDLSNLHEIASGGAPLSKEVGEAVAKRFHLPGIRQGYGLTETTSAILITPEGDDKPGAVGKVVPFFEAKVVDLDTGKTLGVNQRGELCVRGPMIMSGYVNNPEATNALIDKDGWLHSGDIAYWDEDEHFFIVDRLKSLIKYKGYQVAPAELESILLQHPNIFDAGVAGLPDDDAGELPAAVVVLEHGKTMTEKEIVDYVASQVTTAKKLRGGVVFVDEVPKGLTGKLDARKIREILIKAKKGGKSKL

Structure (SMILES) | Potency [1] | Potency [2] | Potency [3] | Potency [4] | Potency (W2) | Potency [5]
Cc1cnc(C(=O)O)cn1 | inactive | inactive | inactive | inactive | inactive | 
CC(O)C1CCC2C3CCC4CC(O)CCC4(C)C3CCC12C (configuration not stated) | inactive | inactive |  | inactive | inactive | inactive
CNC1C(O)C(OC2C(N)CC(N)C(OC3OC(CN)=CCC3N)C2O)OCC1(C)O (configuration not stated) | inactive | inactive | inactive |  | inactive | 
CCCCCCCCCCCCCCCC(=O)OCC(COP(=O)(O)OCC[N+](C)(C)C)OC(=O)CCCCCCCCCCCCCCC (configuration not stated) | inactive | inactive | inactive | inactive | inactive | inactive
CNC(=O)C(N)CSC(C)C1=C(C)c2cc3[n-]c(cc4nc(cc5[n-]c(cc1n2)c(C)c5CCC(=O)O)C(CCC(=O)O)=C4C)c(C)c3C(C)SCC(N)C(=O)NC.[Fe+2] (configuration not stated) | inactive |  | inactive | inactive | inactive | inactive
NC(CSSCC(N)C(=O)O)C(=O)O (configuration not stated) | inactive | inactive | inactive | inactive | inactive | inactive
CC(=O)OC1C([N+]2(C)CCCCC2)C[C@H]2C3CC[C@H]4C[C@H](OC(C)=O)C([N+]5(C)CCCCC5)CC4(C)C3CCC12C (some centres not stated) |  | inactive | inactive | inactive |  | 
CO[C@H]1C[C@@H]2CC[C@@H](C)[C@@](O)(O2)C(=O)C(=O)N2CCCC[C@H]2C(=O)O[C@H]([C@H](C)C[C@@H]2CC[C@@H](O)[C@H](OC)C2)CC(=O)[C@H](C)/C=C(\C)[C@@H](O)[C@@H](OC)C(=O)[C@H](C)C[C@H](C)/C=C/C=C/C=C/1C |  |  | inactive | inactive | 1.2 µM (active) | 
CCCCC(=O)O[C@]1(C(=O)CO)CCC2C3CCC4=CC(=O)CCC4(C)C3C(O)CC21C (some centres not stated) |  | inactive | inactive |  |  | inactive
C[C@]12CC[C@@H]3c4ccc(O)cc4C[C@@H](CCCCCCCCCS(=O)CCCC(F)(F)C(F)(F)F)C3[C@@H]1CC[C@@H]2O (some centres not stated) |  | inactive |  | inactive | 6.75 µM (active) | 
CO/N=C(/C(=O)N[C@@H]1C(=O)N2C(C(=O)O)=C(CSC(=O)c3ccco3)CSC12)c1csc(N)n1 (some centres not stated) | inactive |  | inactive |  | inactive | inactive
CCC(=O)O[C@]1(C(=O)CCl)[C@@H](C)CC2C3C[C@H](F)C4=CC(=O)C=CC4(C)[C@@]3(F)C(O)CC21C (some centres not stated) |  | inactive |  | inactive | 6.01 µM (active) | 
CC1C(=O)C(=O)C=CN1C (configuration not stated) | inactive |  | inactive |  | inactive | inactive
OCC1OC(O)C(O)C(O)C1O (configuration not stated) |  | inactive | inactive |  |  | inactive
OCC(CO)NC1C[C@](O)(CO)[C@@H](O)[C@H](O)[C@H]1O (some centres not stated) | inactive |  | inactive | inactive | inactive | inactive
